EBV LMP1 NFkB: reduces LMP1-driven NF-kappaB luciferase signal; LMP1-induced NF-kappaB luciferase reporter cells, luminescence; inhibition, % at 12.5 µM; 0.69% of 350,000 active; AID 504558; in the data active means inhibition above about 41%;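 further: 0% = neutral control wells and 100% = reference inhibitor control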
TRPM1 prom inh: inhibitors of MITF-driven TRPM1 promoter in melanoma cells; AID 488899; SK-MEL-5 TRPM1 promoter luciferase, 24 h; 0.83% of 330,000 active; inhibition, % at 12.5 µM;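 active means mean inhibition across replicates of 60% or more, whatever share of single replicates reaches that level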
TWEAK-Fn14 inh: inhibitors of TWEAK-Fn14 interaction signaling | TWEAK-stimulated Fn14 reporter cells, luciferase luminescence, 8 h | inhibition, % at 10 µM | 2% of 360,000 active | AID 1159606; in the data active means inhibition above about 50%
MITF act: increases MITF-driven TRPM1 promoter luciferase signal; SK-MEL-5 TRPM1-promoter luciferase, 24 h; % of positive control, neutral wells = 0; activation, % at 12.5 µM; 0.75% of 300,000 active; AID 588334;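 active means mean activation of at least 80% with every replicate also reaching 80%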;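 further: 0% = neutral control wells and 100% = parthenolide positive control wells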
LGR2 antag: blocks bursicon-induced cAMP signaling via Drosophila LGR2; HEK293 LGR2, CRE-luciferase, bursicon-stimulated, 4 h; inhibition, % at 9.99 µM; 0.35% of 380,000 active; AID 720647;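 active means drop in luminescence signal, shown as inhibition above about 50% in the replicate tests, limit read from the data, passing the limit was not always enough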;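 further: agonist challenge used bursicon conditioned medium at about half maximal strength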
TROY NFkB inh: TROY signaling inhibition; Q293 LMP1-TROYcd NF-kB luciferase reporter, 4 h; inhibition, % at 10 µM; 0.98% of 360,000 active;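 active means compounds whose plate-normalised and pattern-corrected inhibition of the luciferase reporter signal at the single screening dose is 50% or more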
Starred values were filed as active, the others as inactive; ? = inconclusive; nt = no result shown; ! = not active in a repeat. An excerpt weighted towards active compounds, which were near 3% of everything screened.

SMILES	EBV LMP1 NFkB	TRPM1 prom inh	TWEAK-Fn14 inh	MITF act	LGR2 antag	TROY NFkB inh
NS(=O)(=O)c1ccc(CCNC(=O)c2ccc(C#CC3(O)CCCCC3)cc2)cc1	-3.2	10.8	26.9	-9.6	11.9	56.2*
CCO[C@H]1OC(C(N)=O)=C[C@@H](C(C)(C)C)[C@@H]1CCCO	1.5	6.0	53.5*	-3.4	2.2	-18.6
CCN1CCCC1CNC(=O)c1ccc2c(c1)NC(=O)/C(=C\c1ccc(OC)c(OC)c1)S2 (centres undefined)	-27.6	87.4*	-59.1	-88.3	-13.4	2.5
COC(=O)C1=C(C)N(Cc2ccccc2)C(=NCCc2cccnc2)N[C@H]1c1ccc(Br)cc1	3.7	78.0*	-15.1	-79.6	nt	-4.5
O=C(C[C@@H]1C=C[C@@H](NC(=O)Nc2cc(F)ccc2F)[C@H](CO)O1)NCc1ccccn1	nt	nt	nt	nt	-20.5	nt
Cc1ccc(-c2ccc3c(c2)O[C@@H](CN(C)C)[C@H](C)CN([C@@H](C)CO)S3(=O)=O)cc1	nt	nt	nt	nt	26.9	nt
COc1ccc(/C=C/C(=O)Nc2ccccc2C(=O)O)cc1OC	18.0	-2.1	98.5*	5.6	81.4*	84.2*
COc1ccc(C(=O)/C=C/c2ccccc2)c(O)c1	-3.4	nt	20.6	nt	nt	-64.5
C=C1C(=O)[C@]23C[C@H]1CCC2[C@]1(C)CCC[C@@](C)(C(=O)O)C1C[C@@H]3O (some centres undefined)	nt	nt	96.8*	nt	25.1	59.0*
COc1cc(C(=O)Oc2ccccc2/C=N/NC(=O)c2ccc(C)c(Cl)c2)cc(OC)c1OC	56.9*	-1.7	-37.6	7.2	-24.3	1.0
COCCC1CCCCN1C(=O)c1ccc2nc(Cc3ccccc3F)oc2c1 (centres undefined)	-19.0	-129.4	0.2	134.4*	-63.4	-51.7
COc1cc(NC(=O)c2nccnc2N)cc(C(=O)Nc2cccc(C(F)(F)F)c2)c1	-34.2	21.7	-73.2	-22.1	-3.7	-21.6
CCCOc1ccc(-c2csc(N)n2)cc1[N+](=O)[O-]	-12.7	-103.4	-33.8	99.3*	-37.2	-62.6
Cc1ccc(-c2ccnc(-c3ccc(O)cc3)n2)cc1	-1.1	-23.9	7.3	22.1	-53.8	-71.0
CCOC(=O)C1CCN(S(=O)(=O)c2cccc3nonc23)CC1	-2.0	-2.4	-0.4	5.1	nt	4.5
COc1cc2nc(N3CCN(C(=O)C4CCCO4)CC3)nc(N)c2cc1OC (centres undefined)	78.6*!	-21.0	-35.7	21.4	-0.8	-0.1
Cc1ccccc1CC(=O)NC1CCCCCC1	-2.3	-3.6	87.2*	nt	-1.3	-20.7
CN(C)c1ccc(C(=O)OCC(=O)c2ccc[nH]2)cc1	-24.0	-138.9	7.7	137.3*	-90.1	-58.8
Cc1cc(C(=O)NC2CCCc3c2cnn3-c2ccc(C(C)(C)C)cc2)nn1C (centres undefined)	21.8	48.9	60.5*	-47.8	1.1	38.6
O=C(Cc1cccs1)NCCSc1c(-c2ccc(Cl)cc2)[nH]c2ccccc12	3.3	nt	81.0*	nt	16.0	51.1*
Cc1ccc(C(=O)n2c(N)nc3ccccc32)cc1	64.7*	66.6*	99.3*	-65.7	88.6*	72.8*
O=C(O)c1ccc(-c2ccc(/C=N/Nc3ccc([N+](=O)[O-])cc3)o2)cc1	-7.9	-4.1	-18.4	7.8	nt	-29.7
C[C@H](CO)N1C[C@H](C)[C@H](CN(C)S(C)(=O)=O)Oc2ncc(/C=C/c3ccccc3)cc2C1=O	nt	nt	nt	nt	10.8	nt
Cc1ccnc(NC(=O)CCC(=O)c2cccs2)c1	59.2*	40.6	91.7*	-38.4	88.8*	68.0*
CCc1cc(C(=O)NNC(=S)NC2CCCCC2)cs1	-3.8	-6.6	2.5	7.3	-36.3	22.1
SMILES	EBV LMP1 NFkB	TRPM1 prom inh	TWEAK-Fn14 inh	MITF act	LGR2 antag	TROY NFkB inh
O=C(CCCN1C(=O)/C(=C/c2ccccc2Cl)SC1=S)NNC(=O)c1cccnc1	-21.4	16.6	86.5*	-7.7	-6.7	76.7*
C[C@@H]1CN([C@H](C)CO)C(=O)c2cc(N(C)C)ccc2O[C@@H](C)CCCCO[C@H]1CN(C)Cc1ccccc1	nt	nt	nt	nt	4.6	nt
CN1CCN(C(=O)c2ccc(-c3cccs3)s2)CC1	1.0	-94.3	2.4	nt	nt	-37.5
O=C(CSc1nc2ccccc2o1)Nc1ccc(N2CCOCC2)c(Cl)c1	-5.4	-14.3	47.6	21.2	nt	52.2*
Cc1cccc(Nc2ncnc3ccc(Br)cc23)c1	4.9	-16.8	62.1*	13.7	34.5	26.2
CSc1ccccc1NC(=O)COc1ccc(Cl)cc1Cl	-7.3	-16.5	9.7	13.3	-35.7	-56.7
CO[C@H]1CN(C)C(=O)c2ccc(NC(=O)c3cc(C)on3)cc2OC[C@@H](C)N(C)C[C@H]1C	nt	nt	nt	nt	1.0	nt
CO[C@H]1CN(C)C(=O)c2cc(NC(=O)c3cnccn3)ccc2OC[C@@H](C)N(CC2CC2)C[C@H]1C	nt	nt	nt	nt	-3.8	nt
O=C(Nc1nccs1)C(c1ccccc1)N1CCCC1 (centres undefined)	-5.6	-4.9	86.2*	-2.2	9.5	6.7
CCCN(C)C[C@@H]1OCCCC[C@H](C)Oc2ccc(NC(=O)CCC(F)(F)F)cc2C(=O)N([C@H](C)CO)C[C@@H]1C	nt	nt	nt	nt	5.1	nt
CCCC(=O)Nc1ccc2c(c1)C(=O)N(C)C[C@@H](OC)[C@@H](C)CN(Cc1cccc(F)c1)[C@H](C)CO2	nt	nt	nt	nt	7.5	nt
CC(C)NC(=O)Nc1ccc2c(c1)C(=O)N([C@@H](C)CO)C[C@@H](C)[C@H](CN(C)CC1CCCCC1)OCCCC[C@H](C)O2	nt	nt	nt	nt	7.5	nt
Cc1oc(-c2ccc3c(c2)OCCO3)cc1C(=O)O	10.2	51.9	106.2*	-51.0	?	84.0*
CN1CCN(c2ccc(-c3ccc4ccccc4n3)cc2)CC1	83.3*	75.9*	102.7*	-76.6	102.5*	92.1*
COc1ccccc1C#Cc1ccc([C@H]2[C@H](C#N)N(C(=O)C3CCCC3)[C@H]2CO)cc1	nt	nt	nt	nt	79.8*	nt
O=C(OCC(=O)N1CCN(C(=O)c2ccco2)CC1)c1cc(-c2ccccc2)nc2ccccc12	1.5	-3.2	10.3	6.6	nt	nt
COc1ccc(NC(=O)N(C)C[C@@H]2Oc3ccc(NC(=O)C4CC4)cc3CC(=O)N([C@@H](C)CO)C[C@H]2C)cc1	nt	nt	nt	nt	-11.6	nt
COc1ccc(C(=O)c2ccccc2)c2c(O)ccc(C(=O)c3ccccc3)c12	22.2	37.6	57.1*	-36.5	nt	49.1
COc1ccc(NC(=O)N(C)C[C@H]2OCCCC[C@H](C)Oc3ccc(NC(=O)NC4CCCCC4)cc3C(=O)N([C@@H](C)CO)C[C@H]2C)cc1	nt	nt	nt	nt	8.7	nt
Cc1ccc2cc(C)c3nnc(SCC(=O)NCc4ccco4)n3c2c1	16.9	0.6	51.8*	2.8	6.9	-13.0
COc1ccccc1-c1cnc2c(c1)C(=O)N([C@H](C)CO)C[C@H](C)[C@H](CN(C)Cc1ccc(F)cc1)O2	nt	nt	nt	nt	-5.0	nt
O=C(Nc1ccc2c(c1)OCO2)c1cccc(Cl)c1	-39.0	-79.1	-14.8	103.6*	nt	-91.2
Oc1ccc(-c2cnc3ccccc3n2)cc1	2.8	-99.0	3.2	?	-45.0	-56.9
C[C@@H]1CN([C@@H](C)CO)C(=O)c2cc(NC(=O)NC3CCCCC3)ccc2O[C@@H]1CN(C)Cc1ccc(C(=O)Nc2ccccc2N)cc1	nt	nt	nt	nt	4.2	nt
COc1ccc2[nH]c(C(=O)N3CCC(CO)(Cc4cccc(C(F)(F)F)c4)CC3)c(C)c2c1	1.7	-7.1	22.0	nt	2.8	52.7*

Assay outcomes: PubChem, several laboratories
